HT1080NT lethal: qHTS for induction of synthetic lethality in tumor cells producing 2HG: qHTS for the HT-1080-NT fibrosarcoma cell line. 360,000 compounds, 1.6% hits. HT-1080-NT fibrosarcoma viability, CellTiter-Glo ATP luminescence, 48 h. Potency, µM (highest dose often 46.1 µM), most hits filed as cytotoxic;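 also: NT is the 2HG producing partner of a matched IDH1 knockdown line; nearly all actives have a fitted effect of over 55% in size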
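Viability of the 2HG-overproducing fibrosarcoma line after 48 hours of compound exposure at 37 degrees C was determined by luminescence with CellTiter-Glo, and concentration-effect curves were then fitted and categorized.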
HT1080 IDH1KD tx: qHTS for induction of synthetic lethality in tumor cells producing 2HG: qHTS for the HT-1080-IDH1KD cell line | HT-1080 IDH1 knockdown viability, ATP luminescence, 48 h | Potency, µM (doses to about 46.1 µM), actives largely listed as cytotoxic | 360,000 compounds, 2% hits | AID 686971, 2013
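Assay cells: HT-1080 with IDH1 knockdown, 750 per well, RPMI/5% FBS. Exposure: 48 h at 37 °C following 2 h pre-incubation. Read: CellTiter-Glo luminescence; fitted concentration-response, curve class assigned.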
IL1B secr inh: qHTS for Inhibitors of Inflammasome Signaling: IL-1-beta AlphaLISA Primary Screen. THP-1 LPS/ATP IL-1B secretion, AlphaLISA, 16 h; active compounds read low. activity change, % at 57.5 µM. 360,000 compounds, 4.7% hits. AID 743279, 2014; in the data active = activity change below about -50%; inconclusive = mostly about -30% to -49%
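THP-1 cells pretreated 1 hr with compounds (up to 57.5 uM final), then stimulated with LPS (250 ng/mL final) plus ATP (1.25 mM final); secreted IL-1B measured by AlphaLISA after 16 hr, decreased signal indicating inhibition.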
TDP1 cell noCPT: qHTS for Inhibitors of human tyrosyl-DNA phosphodiesterase 1 (TDP1): qHTS in cells in absence of CPT. AID 686978, 2013. Potency, µM (titrated, usually from 46.2 µM), hits mostly inhibitors. 420,000 compounds, 15% hits. DT40 Tdp1-/- hTDP1 cells, no CPT, ATP luminescence, 48 h; also: nearly all actives have a fitted effect of over 55% in size
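Compound effects on proliferation are scored in DT40 Tdp1-/-;hTDP1 cells in the absence of CPT. ATP levels (CellTiter-Glo luminescence) are recorded after a ≥48 hr, 37 °C incubation.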
TDP1 cell CPT: qHTS for Inhibitors of human tyrosyl-DNA phosphodiesterase 1 (TDP1): qHTS in cells in presence of CPT; 420,000 compounds, 12% hits; Potency, µM (doses to about 46.2 µM), usual class: inhibitors; chicken DT40 Tdp1-/-;hTDP1 cells + 20 nM CPT, ATP luminescence, 48 h; also: nearly all actives have a fitted effect of over 55% in size
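Chicken DT40 Tdp1-/- cells complemented with human TDP1, 400 cells/well, exposed to compounds plus 20 nM camptothecin for at least 48 h at 37 C; viability read as ATP content by CellTiter-Glo luminescence.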
uPA generation: qHTS for Inhibitors of Cell Surface uPA Generation. cell surface uPA generation assay, qHTS. AID 540303, 2011. 330,000 compounds, 0.31% hits. Potency, µM (highest dose often 38.3 µM), most hits filed as inhibitors; active = well fitted inhibition curve with a large enough effect; inconclusive = small, poorly fitted or top-dose-only effect; inactive = no such curve, though single readings can be large or run the other way; tested in mouse RAW 264.7 cells; also: nearly all actives have a fitted effect of over 55% in size
Each line names hits and unclear results; the compound was inactive in the other large screens. In the library only some 19% were active in any assay of this set; here they are far more common. Unless noted, calls follow the shape of the dose curve; as a rule, active = well fitted curve in the direction sought with a large enough effect; inconclusive = small, poorly fitted or top-dose-only effect, or another doubt; inactive = no such curve, though single readings can be large; an effect the other way counts as inactive or inconclusive.

O=C(Nc1ccc(Br)cc1F)N1CC=C(c2c[nH]c3ccccc23)CC1	TDP1 cell noCPT 0.58µM, TDP1 cell CPT 0.65µM (no result: HT1080NT lethal, HT1080 IDH1KD tx, IL1B secr inh, uPA generation)
CCOC(=O)c1ccc(N2C(=O)CC(N3CCN(Cc4ccccc4)CC3)C2=O)cc1 (configuration not stated)	none
CCOc1ccc(C(=O)N(CN2CCCC2=O)c2ccccc2)cc1	TDP1 cell noCPT inconclusive
COc1ccc(-c2nc3c(c(=O)n(C)c(=O)n3C)n2CC2CC(c3ccccc3)=NO2)cc1OC (configuration not stated)	TDP1 cell noCPT 1.46µM, TDP1 cell CPT 10.3µM
O=C(Cn1ncc2c([nH]c3ccccc32)c1=O)Nc1cccc(C(F)(F)F)c1	none (no result: HT1080NT lethal, HT1080 IDH1KD tx, IL1B secr inh, uPA generation)
Cn1c(/C(C#N)=C(\O)c2ccc([N+](=O)[O-])s2)nc2ccccc21	none
CC(NC(=O)CCc1nnc(-c2ccc(-c3ccccc3)cc2)o1)c1nc2ccccc2[nH]1 (configuration not stated)	IL1B secr inh inconclusive, TDP1 cell noCPT 16µM, TDP1 cell CPT 18µM (no result: uPA generation)
O=C(c1cccnc1)C1CCCN(Cc2ccc3c(c2)CN(C(=O)c2ccc4[nH]ccc4c2)CCO3)C1 (configuration not stated)	TDP1 cell noCPT inconclusive (no result: HT1080NT lethal, HT1080 IDH1KD tx, IL1B secr inh, uPA generation)
O=C1CCN(Cc2ccccc2)C(=S)N1	none
CC(C)Oc1cccc(C(=O)C2CCCN(C(=O)c3cc(C(F)(F)F)[nH]n3)C2)c1 (configuration not stated)	IL1B secr inh -54, TDP1 cell noCPT inconclusive, TDP1 cell CPT inconclusive
O=C(COc1ccccc1)OCC(=O)c1ccc(O)cc1O	none
COc1cccc(Nc2nc(N)c([N+](=O)[O-])c(NCc3ccccc3)n2)c1	HT1080 IDH1KD tx inconclusive, TDP1 cell noCPT inconclusive, TDP1 cell CPT inconclusive
COc1cc(OC)c(C(=O)NCCCn2ccnc2)cc1OC	none
COc1cc(OC)c(Cl)cc1N	TDP1 cell noCPT 16µM, TDP1 cell CPT inconclusive
COCCNC(=O)c1ccc2c(Cl)c3c(nc2c1)CCC3	none
Fc1ccc(NC(=S)N2CCCN(c3ccc(C(F)(F)F)cn3)CC2)c(F)c1	HT1080NT lethal 23µM, HT1080 IDH1KD tx inconclusive, TDP1 cell noCPT 18µM, TDP1 cell CPT 16µM
CN(c1ccccc1)S(=O)(=O)c1ccc(C(=O)Nc2nnc(-c3ccc(F)cc3)o2)cc1	HT1080 IDH1KD tx inconclusive, TDP1 cell noCPT 6.5µM, TDP1 cell CPT 9.2µM
COc1ccccc1N1CCN(c2nc(CNC(=O)c3ccc(C)c(C)c3)nc3ccccc23)CC1	none (no result: HT1080NT lethal, HT1080 IDH1KD tx, IL1B secr inh, uPA generation)
CCCCCCSc1ccc([C@H]2N[C@@](Cc3ccccc3)(C(=O)OC)[C@H]3C(=O)N(C)C(=O)[C@@H]23)cc1	IL1B secr inh inconclusive, TDP1 cell noCPT 21µM, TDP1 cell CPT inconclusive, uPA generation inconclusive
CCOC(=O)c1c(NC(=O)CN2CCCc3ccccc32)sc(C(C)=O)c1C	TDP1 cell noCPT 21µM, TDP1 cell CPT inconclusive
COc1ccc(/C=C(\NC(=O)c2ccccc2)C(=O)N2CCN(C)CC2)cc1OC	none
COc1ccc(-c2nsc(C(=O)N(c3ccc(F)cc3)C(C(=O)NC3CCCC3)c3ccc(OC)cc3)c2N)cc1 (configuration not stated)	HT1080NT lethal inconclusive, TDP1 cell noCPT 16.4µM, TDP1 cell CPT 16.4µM
CCOC(=O)N1CCN(C(=O)C2COc3ccccc3O2)CC1 (configuration not stated)	none
O=C(CCCc1ccccc1)N=C1SC2CS(=O)(=O)CC2N1c1ccccc1F (configuration not stated)	none
CCN(CC)CCC(c1cc(OC)c(OC)c(OC)c1)c1c(OC)cc(OC)c2ccc(=O)oc12 (configuration not stated)	TDP1 cell noCPT inconclusive, TDP1 cell CPT inconclusive
O=S(=O)(c1cccc(C(F)(F)F)c1)N1CCC(c2cc(-c3cccc4ccccc34)n[nH]2)CC1	TDP1 cell noCPT inconclusive, TDP1 cell CPT 21µM
O=C(NC1CCCCC1)c1ccc2c(c1)N(Cc1ccccc1Cl)C(=O)c1ccccc1S2	TDP1 cell noCPT inconclusive (no result: HT1080NT lethal, HT1080 IDH1KD tx, IL1B secr inh, uPA generation)
CC1NC(=O)c2cc3ccccc3cc2-n2c1nc1ccccc1c2=O (configuration not stated)	TDP1 cell noCPT inconclusive (no result: uPA generation)
CCn1c(N)[n+](CC(=O)Nc2ccc(SC(F)F)cc2)c2ccccc21	HT1080NT lethal inconclusive, HT1080 IDH1KD tx inconclusive, IL1B secr inh -97, TDP1 cell noCPT 13µM, TDP1 cell CPT inconclusive
COc1ccc2cc(/C=N/NC(=O)CN(c3ccccc3C)S(=O)(=O)c3ccccc3)c(Cl)nc2c1	TDP1 cell noCPT 6.5µM, TDP1 cell CPT 2.9µM
CCOC(=O)C1(CC2CCCCO2)CCN(S(=O)(=O)c2ccccc2)CC1 (configuration not stated)	TDP1 cell noCPT inconclusive, TDP1 cell CPT inconclusive
CC1(C)C(N(O)C(=O)Nc2ccc(Cl)cc2)N(c2ccc(Cl)cc2)C(=O)N1CC(=O)NN (configuration not stated)	HT1080 IDH1KD tx inconclusive, IL1B secr inh -53
Cc1cc(CN2CCCC(C(=O)Nc3ccc(-c4nc5ccccc5[nH]4)cc3)C2)n[nH]1 (configuration not stated)	HT1080 IDH1KD tx inconclusive, TDP1 cell noCPT inconclusive, TDP1 cell CPT 18µM
CCS(=O)(=O)N1CCC(c2nc(-c3ccc(C)cc3)no2)CC1	TDP1 cell noCPT 14.6µM, TDP1 cell CPT 29.1µM (no result: uPA generation)
CC(C)C(=O)Nc1nnc(S(=O)(=O)N(C)Cc2ccc(F)cc2)s1	none (no result: HT1080NT lethal, HT1080 IDH1KD tx, IL1B secr inh, uPA generation)
Cc1ccc(Cl)cc1-n1ncc2c(Nc3ccc4c(c3)OCCO4)ncnc21	TDP1 cell noCPT inconclusive, TDP1 cell CPT 26µM (no result: HT1080NT lethal, HT1080 IDH1KD tx, IL1B secr inh, uPA generation)
Cc1cc(C)n(C2CC(=O)N(c3cccc(Cl)c3)C2=O)n1 (configuration not stated)	TDP1 cell noCPT inconclusive, TDP1 cell CPT 15µM (no result: uPA generation)
Cc1nc(N2CCCCCC2)c2ccccc2n1	TDP1 cell noCPT 21µM, TDP1 cell CPT inconclusive, uPA generation inconclusive
Cc1ccc(-c2noc(-c3ccc(NCc4ccco4)c([N+](=O)[O-])c3)n2)cc1	none (no result: HT1080NT lethal, HT1080 IDH1KD tx, IL1B secr inh, uPA generation)
Cc1ccc(NC(=S)N(CCCN(C)C)Cc2cc3cc4c(cc3[nH]c2=O)OCO4)cc1	none
Clc1ccc(-c2csc3ncnc(Cl)c23)cc1	IL1B secr inh -88.6, TDP1 cell noCPT 16.4µM, TDP1 cell CPT inconclusive
Cc1[nH]c2ccccc2c1C(=O)NS(=O)(=O)Nc1ccc(F)cc1	none
COc1ccc(-c2nc(CN3CCCC(C(=O)NC4CCCC4)C3)c(C)o2)cc1 (configuration not stated)	IL1B secr inh inconclusive, TDP1 cell noCPT inconclusive, TDP1 cell CPT inconclusive
CCCCc1ccc(NC(=O)N[C@@H](C)C(=O)O)cc1	TDP1 cell noCPT 5.2µM, TDP1 cell CPT 4.6µM
